In PubChem BioAssay AID624483 (NMMLSC, 2012):
About 11,000 (3.1%) of roughly 360,000 compounds were called active. About 2% were inconclusive and are not listed. What follows is part of a selection rich in actives, with near analogues and random picks from the rest. Unmarked numbers belong to inactive results. Rule as the data show it: active = fluorescence intensity above about 16000; inconclusive = no clear call, values can overlap the other calls; inactive = below that.

Assay: counter-screen for toxin protease inhibitors: compound fluorescence, primary screen, artefact control for toxin protease inhibitor project, biochemical, multiplex microsphere, HTS (AID 624483)
Details: compound autofluorescence counterscreen, microsphere flow cytometry; hits give high values
`CC(C)c1ccc(CC(=O)N2CCC2(C)C(=O)NS(=O)(=O)c2ccc(C(C)(C)C)cc2)cc1` (stereo unspecified) showed a fluorescence intensity of 2850. In the case of `CCC(=O)N(Cc1ccccc1)c1ccccn1`, the fluorescence intensity is reported as 20800 (active). Work on `CCCN1C(=O)C(NC(C)=O)c2cc(OC)ccc21` (stereo unspecified) yielded a fluorescence intensity of 2550. Work on `CC(=O)N1CCN(Cc2cc(=O)oc3cc(C)ccc23)CC1` yielded a fluorescence intensity of 5400. For `COC(=O)c1sccc1NC(=O)CC1C(=O)NCCN1C(=O)Nc1ccc(F)cc1F` (stereo unspecified), the fluorescence intensity was 6320. With `CCSc1ccccc1C(=O)NCc1ccc(OC)cc1` the fluorescence intensity was 24300 (active). For `Cc1ccc(NC(=O)NC(=O)N(C2CCCCC2)S(=O)(=O)c2ccccc2)cc1`, the fluorescence intensity was 9210. Work on `CN(Cc1ccc2nsnc2c1)Cc1nc(Cc2cccc(F)c2)no1` yielded a fluorescence intensity of 4550. `COc1cc(CCN=Cc2ccccc2O)c([N+](=O)[O-])cc1OC` gave a fluorescence intensity of 6170. `Cc1cc(=O)oc2c1ccc1ccccc12` showed a fluorescence intensity of 3640. With `O=C(CSc1nnc(Cc2ccccc2)n1-c1ccccc1)N1CCOCC1` the fluorescence intensity was 16700 (active). For `CCOc1ccc(C(=O)COC(=O)c2ccc(-n3cnnn3)cc2)cc1`, the fluorescence intensity was 5640. In the case of `O=C1CCCc2c1[nH]c1ccc(Br)cc21`, the fluorescence intensity is reported as 10300. For `O=C1CCCC(O)=C1N=Nc1ccc2ncsc2c1`, the fluorescence intensity was 2580. With `CCOC(=O)Cn1c(CN(Cc2ccccc2)Cc2ccccc2)nc2c1c(=O)[nH]c(=O)n2C` the fluorescence intensity was 11200. `COc1ccc([C@H]2CC(=O)C[C@@H](CCn3cc(CC4CCCC4)nn3)O2)cc1` gave a fluorescence intensity of 5900. With `Cc1ccc(C(C)NC(=O)Cn2nc(C)c([N+](=O)[O-])c2C)cc1` (stereo unspecified) the fluorescence intensity was 8570. `COc1ccc2ccccc2c1CNc1nnnn1C` showed a fluorescence intensity of 4610. `Oc1c(Cl)cc(Cl)cc1/C=N/c1ncn[nH]1` gave a fluorescence intensity of 4010. For `Cc1c(NC(=O)c2cc(-c3ccc(Br)cc3)on2)c(=O)n(-c2ccccc2)n1C`, the fluorescence intensity was 5870. With `O=CN1CCN(C(=O)c2ccc3c(c2)OCO3)CC1` the fluorescence intensity was 6220. Work on `COc1cc(OC)cc(C(=O)NCC(=O)OCc2csc(-c3ccccc3)n2)c1` yielded a fluorescence intensity of 9780. For `CC(C)(C)NC(=O)CSC(=Nc1ccccc1F)NC#N`, the fluorescence intensity was 21400 (active). `Cc1ccc2c(O)c(Cc3ccccc3)c(=O)[nH]c2n1` gave a fluorescence intensity of 3740. In the case of `Cc1ccc(N2C(=O)C3C(c4ccccc4)(C2=O)C3(c2ccccc2)c2ccccc2)cc1` (stereo unspecified), the fluorescence intensity is reported as 22200 (active). Work on `O=C(C1CC(=O)N(C2CCCCC2)C1)N1CCN(c2ccccc2)CC1` (stereo unspecified) yielded a fluorescence intensity of 5000.
